Growth data for 13 compounds are collected here from PubChem BioAssay (NCI).

The panel holds about 83,000 compounds, 20% with a hit somewhere; the sample as a whole holds those more often.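 Note: values are percent growth. 100 is the growth of untreated cells, values between 100 and 0 indicate rising inhibition; between -100 and 0 indicates cell death.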 Calls of active or inactive are those of the source. How the source made its calls: active means growth percent below 10; inactive means the rest.

For the experiment, the system named is HL-60(TB) leukemia. The experiment can be described thus: NCI-60 one-dose screen, 48 h (100 = growth as untreated, 0 = no growth, -100 = all killed). To be noted: 10 µM unless noted.
On to `Cn1cc(-c2cc3nc(-c4cn(C)c5ncc(Br)cc45)cc(N)n3n2)c2cc(Cl)ccc21`, for which the growth is -62.4% (active).
As for `CC(=O)Nc1cccc(-c2nc3cc(-c4ccc(O)cc4)ccc3n2C)c1`, the figure is 20.7% (inactive); as for `COC(=O)c1c(C(=O)OC)c2c3ccccc3c3ccccc3n2c1C(=O)C(C)(C)C`, 72.5% (inactive); as for `COc1cccc(/C=C/c2nc3ccccc3c(=O)n2CC(=O)Nc2ccccc2)c1`, 97.7% (inactive).
Then `Cn1cc(-c2nc(N)nnc2-c2c[nH]c3ccc(Br)cc23)c2cccnc21`, with 5.1% (active).
Then `Cc1nn(-c2ccccc2)c2nc(C)n(C(=O)N/N=C/c3ccccc3)c(=O)c12`, with 104% (inactive).
As to `COc1c(B(O)O)cc(F)cc1-c1nc2ccc3[nH]ncc3c2c2c1COCC2`, the growth was 22.5% (inactive).
As for `COc1cccc(O)c1/C=C1\SCc2cc3c(OC)cccc3[o+]c21`, the figure is 100% (inactive).
As for `O=C(c1ccc(O)cc1)C1[C@H](c2ccccc2Br)[C@@H](c2ccccc2)NC12C(=O)Nc1ccc(Cl)cc12` (stereo partly drawn), the figure is -17.3% (active); as for `N#Cc1c(Cl)nc(SCc2ccc(F)cc2)nc1-c1ccc(F)cc1`, 50.2% (inactive); as for `O=C(Nc1ccc(F)c(Cl)c1)c1cc(-c2ccc(F)cc2F)ccc1O`, -41.3% (active).
As for `CC1(C)CC[C@]2(C(=O)O)CC[C@]3(C)C(=CCC4[C@@]5(C)C[C@@H](O)[C@@H]6OC(c7ccccc7Br)OC[C@@]6(C)C5CC[C@]43C)C2C1` (stereo partly drawn), the figure is 4.07% (active); as for `CN(C)CCn1c2ccccc2c2nc3cc4ccccc4cc3nc21`, -51.2% (active).
